Test system: Bacteroides clarus
Assay: growth AUC relative to DMSO control (median of replicates) (fraction); higher = more growth (less inhibition), active = hit call of the paper
Conditions: 20 µM; 24 h;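 active = AUC reduced over 20% with Padj below 0.05 in at least 2 of 3 replicates; inactive = otherwise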
Procedure, shortened: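 Gut bacteria were grown singly in mGAM at 37 °C without oxygen, from OD600 0.05, alongside 20 µM compound in 1% DMSO, and OD600 was read each hour for 24 h. Area under the growth curve was normalised to the median of solvent-only wells per plate, or to row and column medians on the industrial chemical plate. The minimum OD was set to 0 beforehand, and the reported value is the median of three biological replicates grown on separate days.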

Growth AUC, inactive:
O=C(O)Cc1c(Cl)ccc(Cl)c1Cl 0.99
COc1cc(OC)c(Cl)cc1N 0.995
O=S(Cc1ccc(Cl)cc1)c1ccc(Cl)cc1 (configuration not stated) 0.978
Cc1cc(C)c(C2=C(O)C3(CCCC3)OC2=O)c(C)c1 1.02
CN(C)C(=O)c1cccnc1S(N)(=O)=O 1.04
CCCN(CCOc1c(Cl)cc(Cl)cc1Cl)C(N)=O 0.959
Cc1nn(C)c(OCC(=O)c2ccccc2)c1C(=O)c1ccc(Cl)cc1Cl 0.978
CC(C)(C)Nc1nc(N)nc(Cl)n1 0.997
COC(=O)c1c(Cl)nn(C)c1S(=O)(=O)NC(=O)Nc1nc(OC)cc(OC)n1 1.07
[S] 1
CCCCCCCCc1c(CC)nc2ncnn2c1N 0.991
Cn1cc(C(=O)Nc2ccccc2-c2cc(F)c(F)c(F)c2)c(C(F)F)n1 0.937
CCCOc1nc2ccc(I)cc2c(=O)n1CCC 0.896
CNc1nc(NC(C)C)nc(SC)n1 0.972
CC(C)(C)[C@@H](O)[C@@H](Cc1ccc(Cl)cc1)n1cncn1 (mixture of isomers) 0.98
Cc1ccc2c(c1)[C@H](Nc1nc(N)nc(C(C)F)n1)[C@@H](C)C2 (some centres not stated) 0.969
CCN(CC)c1nc(C)cc(=O)[nH]1 1.03
